# Among all 48,000 compounds or so, about 13,000 (27%) showed an effect of 50% or more. The list shows a part of the results.
# System: Wolbachia pipientis
# Assay: Anti-Wolbachia Cell-Based Screen
# Format: functional
# Parameters: scale not given: in the data most compounds retested in dose-response had high values
# Conditions: 5 µM
row,Compound,Percent Effect [%]
1,Cc1cncc(C2CCCN(C(=O)c3cn(C)nc3C)C2)n1 (stereo not drawn),117.2
2,CC1(C(=O)NCc2ccsc2)CCOCC1,107.3
3,CC(=O)N1CCOCC2(CCN(Cc3ccc(C)s3)CC2)C1.O=C(O)C(F)(F)F,-6.944
4,COc1nc2c(cc1C(=O)N(C)Cc1n[nH]c3c1CCCC3)CCC2,-1.669
5,CC(NC(=O)c1ccc2c(c1)COC2)c1cccc(N2CCOC2=O)c1 (stereo not drawn),-4.788
6,COc1ccc(CCC(=O)NC2CCC(O)CC2)cc1OC (stereo not drawn),-0.04658
7,OCCOc1cc(F)ccc1NCc1nc(-c2cccs2)no1,14.46
8,Cc1nn(C)c(C)c1C1CCCN1C(=O)CCCc1ccccn1 (stereo not drawn),91.34
9,CN(CCn1cnnc1)C(=O)c1ccnc(OC2CCC2)c1,-7.369
10,CC(=O)N[C@@H](C)C(=O)NCc1cccnc1Oc1ccccc1F,-9.866
11,CC(C)c1noc(CCCC(=O)N2CCN(Cc3ccncc3)CC2)n1,9.979
12,COc1ccc(C(=O)NCCc2nnc3ccccn23)c(OC)c1,-1.311
13,CCC(C)NC(=O)CS(=O)(=O)Cc1cc(C)ccc1C (stereo not drawn),-1.911
14,CC(=O)N1CCC2(CC1)CC[C@@]1(C(=O)N(C)C)CN(S(C)(=O)=O)C[C@@H]21,-18.69
15,Cc1cccc(CC2COCCN(Cc3nccn3C)C2)n1 (stereo not drawn),119.1
16,O=C(NCCc1nc2ccccc2s1)c1coc(CN2CCOCC2)c1,-17.38
17,Cc1cc(C)n(Cc2ccc(C(=O)NCCN3CCOCC3)cc2)n1,0.4084

row,Compound,Percent Effect [%]
1,CC(C)N1CCCn2nc(C(=O)NCc3ccccc3F)cc2C1,-19.91
2,Cc1nc2cc(=O)[nH]n2c(C)c1CNC(=O)c1cnn(C(C)(C)C)c1,-22.93
3,O=C(NC1CCN(c2cc(-n3ccnc3)ncn2)CC1)c1ccncc1,4.759
4,CC(=O)Nc1cccc(C(=O)N(C)C(C)Cc2cc(C)ccn2)c1 (stereo not drawn),4.881
5,CCc1nccc(CN2CCCC(c3nn(C)c(=O)n3CC)C2)n1 (stereo not drawn),16.29
6,CN(CC(=O)N1CCCC1)C(=O)c1ccccc1Nc1ccccc1,-0.554
7,Cn1ncc(NCc2cc(F)cc(F)c2)c(Cl)c1=O,-8.673
8,Cc1ncc2c(n1)CN(CC(=O)Nc1nnc(C)s1)CC2,120.8
9,CC(Cn1cncc1-c1cnn(C2CCCCC2)c1)N1CCCCC1.Cl (stereo not drawn),109.8
10,O=C(CN(Cc1ccccc1)CC1CCOCC1)Nc1nccs1,-5.546
11,O=S1(=O)C[C@@H]2[C@H](C1)N(Cc1ncc[nH]1)CCN2CC1CC1,-14.64
12,CCc1nc(C2CCCN(C(=O)c3cn(C)nc3C)C2)no1 (stereo not drawn),-1.661
13,Cc1nc(C)n(CC2CCCN(CC(=O)Nc3nncs3)C2)n1 (stereo not drawn),-5.341
14,CC(C)C(=O)NCC(=O)NCC1CCN(c2cnn(C)c(=O)c2)CC1,-2.577
15,Cl.NCc1cc(-c2ccccc2)n2nccc2n1,106.1
16,Cc1cc2cc(C(=O)N3CCN(CCO)[C@@H]4CS(=O)(=O)C[C@@H]43)ccc2o1,-0.6581

# — ChEMBL document CHEMBL3988442, “University of Dundee, Small-Polar-MMV Screening Library” (2021)
